Test [1] has as its target POU1 (OCT1 POU domain) (human, UniProt P14859 260-458). As to the kind of experiment: EMSA-SELEX-seq; no BOB1; 20 mM Tris-HCl pH 7.6, 140 mM NaCl, 10% glycerol, 0.5 mM EDTA, 0.05% Triton X-100, 0.1 mg/mL BSA, 0.1 mg/mL poly(dI-dC), 5 mM DTT, room temperature, 20 min; high values mean tight binding. The note with it: protein: recombinant; dsDNA, one strand shown. Put shortly:
(§1)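 Tagged POU-domain proteins were expressed in E. coli BL21, purified under denaturing conditions and renatured. Then 30 ng was mixed with 300 ng of a PCR-amplified double-stranded random 35-nt library, with or without 28 ng coactivator protein, in 20 μL Tris–HCl pH 7.6 binding buffer for 20 min at RT. Complex bands were cut from native 6% PAGE, eluted and PCR-amplified over four rounds, then Illumina-sequenced. Binding preference is the percentage of sequenced 8-mers matching a motif pattern.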

Test [2] deals with T1, POU2 (OCT2 POU domain) (human, UniProt P09086 175-386).
T1 sequence: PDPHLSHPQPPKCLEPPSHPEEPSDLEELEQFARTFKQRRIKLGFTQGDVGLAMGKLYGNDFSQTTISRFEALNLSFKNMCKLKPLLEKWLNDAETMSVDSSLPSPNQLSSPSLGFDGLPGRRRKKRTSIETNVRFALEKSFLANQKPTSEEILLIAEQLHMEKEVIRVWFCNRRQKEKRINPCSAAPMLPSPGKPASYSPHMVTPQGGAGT
The description is as above. The note with it: protein: recombinant; dsDNA, one strand shown. In outline:
as §1

Test [3] concerns the target POU1 (OCT1 POU domain);BOB1 (OBF1, OCA-B) (human;human, UniProt P14859;Q16633 260-458;1-256, |). As to the kind of experiment: EMSA-SELEX-seq; with BOB1 (ternary complex band); 20 mM Tris-HCl pH 7.6, 140 mM NaCl, 10% glycerol, 0.5 mM EDTA, 0.05% Triton X-100, 0.1 mg/mL BSA, 0.1 mg/mL poly(dI-dC), 5 mM DTT, room temperature, 20 min; high values mean tight binding. The note with it: protein: recombinant;recombinant; copies: 1;1; dsDNA, one strand shown. Put shortly:
as §1

Test [4] deals with T2, POU2 (OCT2 POU domain);BOB1 (OBF1, OCA-B) (human;human, UniProt P09086;Q16633 175-386;1-256, |).
T2 sequence 1: T1 sequence
T2 sequence 2: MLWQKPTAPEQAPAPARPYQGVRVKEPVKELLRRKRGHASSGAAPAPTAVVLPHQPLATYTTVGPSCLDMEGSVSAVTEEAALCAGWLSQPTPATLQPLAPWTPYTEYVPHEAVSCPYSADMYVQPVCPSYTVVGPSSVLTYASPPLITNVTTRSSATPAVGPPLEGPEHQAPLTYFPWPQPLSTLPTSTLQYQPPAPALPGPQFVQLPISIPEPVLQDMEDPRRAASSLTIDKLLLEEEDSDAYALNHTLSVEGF
Described as above. The note with it: protein: recombinant;recombinant; copies: 1;1; dsDNA, one strand shown. In outline:
as §1

The values that follow come from article PMC10812921, “Transcriptional Coactivator BOB1 (OBF1, OCA-B) Modulates the Specificity of DNA Recognition by the POU-Domain Factors OCT1 and OCT2 in a Monomeric Configuration”.

Sequence of POU1 (OCT1 POU domain) (P14859 260-458): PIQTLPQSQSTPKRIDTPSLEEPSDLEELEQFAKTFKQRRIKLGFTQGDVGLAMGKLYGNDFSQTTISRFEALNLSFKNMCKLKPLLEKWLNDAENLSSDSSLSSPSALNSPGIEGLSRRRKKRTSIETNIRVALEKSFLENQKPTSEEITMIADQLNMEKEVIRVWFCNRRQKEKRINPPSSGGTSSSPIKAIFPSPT

As for ATCGCAAT, the binding signal in test [1] was 0.0336 % of ANNNNAAN 8-mers; in test [2], 0.0391 % of ANNNNAAN 8-mers; in test [3] it was 0.0328 % of ANNNNAAN 8-mers; in test [4], 0.0347 % of ANNNNAAN 8-mers.
Take AAGGGAAA: the binding signal is 0.196 % of ANNNNAAN 8-mers in test [1], 0.146 % of ANNNNAAN 8-mers in test [2], 0.255 % of ANNNNAAN 8-mers in test [3] and 0.136 % of ANNNNAAN 8-mers in test [4].
For ACCTAAAC, the binding signal was 0.013 % of ANNNNAAN 8-mers in test [1], 0.0178 % of ANNNNAAN 8-mers in test [2], 0.0211 % of ANNNNAAN 8-mers in test [3] and 0.0223 % of ANNNNAAN 8-mers in test [4].
Take ATGTTAAC: the binding signal in test [1] was 0.0645 % of ANNNNAAN 8-mers; in test [2], 0.0938 % of ANNNNAAN 8-mers; in test [3], 0.0578 % of ANNNNAAN 8-mers; in test [4], 0.0586 % of ANNNNAAN 8-mers.
The matching figures for ATGGCAAA: 0.0774 % of ANNNNAAN 8-mers, 0.057 % of ANNNNAAN 8-mers, 0.113 % of ANNNNAAN 8-mers and 0.0776 % of ANNNNAAN 8-mers.
Consider ATACTAAG, for which the binding signal was 0.045 % of ANNNNAAN 8-mers in test [1], 0.0518 % of ANNNNAAN 8-mers in test [2], 0.0441 % of ANNNNAAN 8-mers in test [3] and 0.0438 % of ANNNNAAN 8-mers in test [4].
On to ACAGGAAG, for which the binding signal in test [1] was 0.0343 % of ANNNNAAN 8-mers; in test [2] it was 0.038 % of ANNNNAAN 8-mers; in test [3], 0.0332 % of ANNNNAAN 8-mers; in test [4], 0.0396 % of ANNNNAAN 8-mers.
For the sequence ACAGTAAC, the binding signal in test [1] is 0.0149 % of ANNNNAAN 8-mers; in test [2] it was 0.0242 % of ANNNNAAN 8-mers; in test [3], 0.0148 % of ANNNNAAN 8-mers; in test [4] it was 0.0149 % of ANNNNAAN 8-mers.
Turning to AGGCCAAA, the binding signal was 0.029 % of ANNNNAAN 8-mers in test [1], 0.027 % of ANNNNAAN 8-mers in test [2], 0.0242 % of ANNNNAAN 8-mers in test [3] and 0.0281 % of ANNNNAAN 8-mers in test [4].
Turning to ATACCAAC, the binding signal was 0.0244 % of ANNNNAAN 8-mers in test [1], 0.0276 % of ANNNNAAN 8-mers in test [2], 0.0242 % of ANNNNAAN 8-mers in test [3] and 0.0215 % of ANNNNAAN 8-mers in test [4].
